Data: the supplement of paper PMC3334620
In all, about 33,000 sequences were measured (“E-score (-0.5 to 0.5)”: median about -0.054, highest 2% from about 0.35 on). What follows is part of a selection rich in the highest values, with near analogues and random picks from the rest.

The sequences below were run against T1, Stb5 (UniProt P38699) (assay: PBM E-score (8-mer binding enrichment) (E-score (-0.5 to 0.5)); higher = stronger / more preferred TF binding). Conditions: protein concentration: 200 nM; construct: GST-full length.
T1 sequence: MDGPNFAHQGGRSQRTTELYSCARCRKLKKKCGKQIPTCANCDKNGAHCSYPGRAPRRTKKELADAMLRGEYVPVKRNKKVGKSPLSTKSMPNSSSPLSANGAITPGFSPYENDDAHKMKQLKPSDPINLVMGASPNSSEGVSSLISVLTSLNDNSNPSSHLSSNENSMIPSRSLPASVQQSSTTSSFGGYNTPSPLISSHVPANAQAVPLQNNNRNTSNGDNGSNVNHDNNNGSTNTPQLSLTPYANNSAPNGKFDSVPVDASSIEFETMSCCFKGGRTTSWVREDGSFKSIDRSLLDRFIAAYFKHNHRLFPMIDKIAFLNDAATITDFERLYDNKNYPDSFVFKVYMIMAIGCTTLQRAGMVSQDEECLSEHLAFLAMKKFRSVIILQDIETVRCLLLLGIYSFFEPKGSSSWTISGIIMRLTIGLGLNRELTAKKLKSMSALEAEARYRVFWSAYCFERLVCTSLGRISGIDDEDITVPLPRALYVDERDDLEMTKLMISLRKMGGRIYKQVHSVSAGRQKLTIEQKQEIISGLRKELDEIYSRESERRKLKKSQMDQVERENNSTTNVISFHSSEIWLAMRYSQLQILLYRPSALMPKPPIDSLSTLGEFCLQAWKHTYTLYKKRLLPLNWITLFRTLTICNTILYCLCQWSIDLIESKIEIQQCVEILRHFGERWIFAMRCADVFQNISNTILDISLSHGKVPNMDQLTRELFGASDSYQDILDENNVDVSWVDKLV
Method in brief: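 Universal all-10-mer Agilent arrays, double-stranded by primer extension on fresh or once-stripped slides, were probed with about 100-200 nM GST-tagged yeast transcription factors made by PURExpress. Fluorescent anti-GST detected bound protein, and masliner normalised the scans. E-scores from the Universal PBM Analysis Suite were given to each ungapped eight-base word pooled with its reverse complement.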

Sequence | PBM E-score
AGTGGCAA | -0.04
AACGGCAG | 0.107
AGGTCCAA | -0.167
GGTGTTAC | 0.4
CGAAGAGA | -0.138
TTGGACAA | -0.195
AGCTATTA | -0.041
ACCCCGCC | 0.463
ACGATTAC | -0.161
CGGAGTGA | 0.391
AATGCCCT | -0.168
CCCGTGAC | 0.155
AAAGCCCT | -0.125
CGGACCCA | 0.381
GACCGCCA | 0.317
CGGGCTCA | 0.358
ATATATCC | 0.398
GGCCTTAA | 0.377
CGTTCCGA | 0.00452
CAACACCC | -0.206
AAGTCCCG | 0.385
ATCTGCCA | -0.118
GGCGGTAC | 0.361
ACCAGCGA | 0.0766
CAACATTA | -0.0568

Sequence | PBM E-score
CACCGTAC | 0.213
CGGACATA | 0.474
CGTTGTCC | -0.0582
TTCTCCAA | -0.0481
AGTCGTAG | -0.232
CGACTTAA | -0.0485
TAAATCTA | -0.0639
CTGGTGTC | -0.178
ACGAGAAA | -0.0778
ATCACCAG | -0.0626
CCTAACCC | 0.0781
ATAACCCC | 0.412
AGTCAAGC | -0.3
CGTCATGA | -0.0111
CCATCTAA | -0.192
AACCCGTC | 0.183
CAGCGGAC | 0.332
AATTGGCG | 0.063
CCTGATAA | -0.0146
GGTCGGTA | 0.319
TAAATGCA | -0.18
GATTAGTA | 0.0787
GGGGCGGA | 0.293
CCAGAGGG | -0.0691
ACTGTGCT | -0.241

Sequence | PBM E-score
GTGGCACA | -0.325
CTTCAGTC | -0.0437
AACCCTGG | -0.284
AGTGATAA | -0.0882
AATCTGTG | -0.207
GCTTTTAC | 0.265
AACCGGCA | 0.106
ATATCCGC | 0.402
AGGCTATA | 0.0655
CTTGACTA | -0.193
CCCGAGCA | -0.166
GCCCGACC | 0.306
AAGTCCTG | 0.0166
GTTGAGGA | -0.203
GGGTGCGA | -0.0506
CAGTTCCG | 0.0961
GGGGTTAC | 0.397
ATTGGAAA | -0.0189
GTCGGCAA | 0.276
CGGTGCGA | 0.384
CATGCCGA | 0.168
TCCCGACA | 0.291
CTCCGCTA | 0.349
ATCACCGC | 0.447
AGGGCTTA | 0.12

Sequence | PBM E-score
ACCCGCTA | 0.0951
CTCGGTGC | 0.148
CCCGCCGA | 0.345
GGCGGTCA | 0.342
CACAATGA | -0.244
AGCTACAC | -0.174
ACCCCGCA | 0.382
CATCCATG | -0.205
AATACCGT | 0.438
AGTAAAGA | 0.143
AAATACTG | -0.0876
AGTTGCTG | -0.167
AAATTGAC | 0.0873
GCACTCTA | -0.0909
CACCACAA | -0.0283
CGCTATTA | 0.357
CGGACCGA | 0.4
CTATCCGA | 0.0404
GCCGCAAA | 0.182
AGGGTGTC | -0.106
CGACACCC | 0.0971
AAACCGAT | 0.121
CTTCCCGA | 0.0298
TAGTCCGA | 0.309
AGTGACGA | -0.191

Sequence | PBM E-score
ACCGCCTC | 0.313
CCGATCGG | 0.413
AAGGCGGA | 0.292
CTAAGGCC | 0.262
TAGCGATA | 0.0393
CCAGACGG | 0.179
GGGTTTTA | 0.322
GACCGGCC | 0.29
GAGAAAGC | 0.0247
CTTACTGA | -0.164
CGACTCCA | -0.0871
ACGCCCGC | 0.28
CTCGATGC | -0.2
CCATGCAA | -0.00387
AGGAATTA | -0.00087
GAGCCGAC | 0.201
ACGGTGAC | 0.297
GAGCAATA | -0.118
AAGGCCGG | 0.407
AGCGCCGA | 0.342
ACCGACAG | 0.363
CGGGGTAA | 0.424
CGGCACCG | 0.342
CGCGGTCC | 0.356
ACGGGCCG | 0.194

Sequence | PBM E-score
ATTGAGCC | 0.0599
GTTCCCGA | 0.235
CAGCAAGG | -0.369
AAGCCGTC | 0.243
AGGTCCTA | 0.0577
TCACGCGA | -0.0286
ACGAGCGT | -0.163
ATTCCGTG | 0.00715
AAAGTCCA | -0.136
GAATTCTA | -0.248
TACAGATA | 0.048
CGCAGAAA | -0.114
CGGTGAAC | 0.177
CGGACAAC | 0.144
CGACTTAC | 0.0696
AGCCGTTA | 0.0306
AGTCTCAT | -0.154
ATGACCGC | 0.381
ACCACAGA | -0.0655
ACTCCGGC | 0.307
TATGTGAA | -0.344
CCGTCCGC | 0.292
GCCCCCAC | 0.0261
CGCTTGGA | -0.0324
CGTCGGAC | 0.38

Sequence | PBM E-score
CTAAAGCC | 0.228
CCCGGTGA | 0.261
AGCCGCTA | 0.173
CTGAATCA | -0.177
GATTTGAC | 0.0761
ATTATTGG | 0.0592
AAATGCCC | 0.0775
ACCCACTA | 0.0277
AGGTGCGC | 0.0592
ACGGTGAG | 0.141
GTTACCGA | 0.197
CGCTCCGA | 0.231
ATTACCGG | 0.371
CCCGTCGA | 0.206
ATAGCCGA | 0.216
GGCTAGTA | -0.139
CTCCCGAG | -0.213
GCCCGCCC | 0.271
TGGACCCA | -0.218
AGCCCGAC | 0.373
ACCGCCGT | 0.38
CTGCATCA | -0.327
AAACGAGC | -0.209
GTACCGAC | 0.382
ATAAATCG | 0.0618

Sequence | PBM E-score
CCCACCGA | 0.118
ACGCCAGC | -0.181
AGGGCGAG | -0.295
ATTATCCC | 0.0778
CTGGACTC | -0.169
CGGCACCA | 0.394
ACCGACAC | 0.361
GGTATTAA | 0.404
GGCACTGA | 0.00323
AGTCCACC | 0.0594
CAACCCCG | 0.371
TGTCTTAA | 0.00631
CCGTCGGC | 0.377
AGGAACTA | 0.0488
CGGCGGAC | 0.377
CGCACCGC | 0.352
GGGGAGTA | 0.0545
CATCTAGG | -0.139
CAATTGTC | -0.0888
AACGGACT | 0.38
ATAAGGGG | -0.0458
CCAGCAGC | -0.12
CACTACCC | -0.179
CTATCACC | 0.216
GCAATGCA | -0.0992

Sequence | PBM E-score
AACTCATC | -0.116
ATTATACC | 0.362
AATCAATT | -0.151
CCAGGAGG | -0.238
ATGGTCAG | -0.183
CACTCTCA | -0.237
ACCGCTCC | 0.323
GAAACGTA | -0.0447
ATAAGGCC | 0.359
CGGGATTC | 0.219
CCTTATCC | 0.00435
AACCATCG | 0.041
GTATGGTA | -0.168
CGGCGGGA | 0.347
TCAATCCA | -0.0437
GAAGGCAA | -0.234
GGCGGTAA | 0.385
ATACTCCA | -0.199
ACGGATAA | 0.215
